Results taken from PubChem BioAssay (NCI).
This is part of a sample that, as a whole, favours compounds with a hit. Of some 83,000 tested, about 20% had one in any assay.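 Assay: single dose, 48 h. Readout: percent growth (0 = no net growth; negative = cell death). Active: <10.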 The source made the active and inactive calls.

Assays:
Test in all cases: NCI-60 one-dose screen, 48 h (100 = growth as untreated, 0 = no growth, -100 = all killed)
Conditions in all cases: 10 µM unless noted
SR leukemia = system: SR leukemia
RPMI-8226 leukemia = system: RPMI-8226 leukemia
OVCAR-8 ovarian = system: OVCAR-8 ovarian
OVCAR-5 ovarian = system: OVCAR-5 ovarian
OVCAR-4 ovarian = system: OVCAR-4 ovarian
SK-OV-3 ovarian = system: SK-OV-3 ovarian
IGROV1 ovarian = system: IGROV1 ovarian
OVCAR-3 ovarian = system: OVCAR-3 ovarian
HS 578T breast = system: HS 578T breast
NCI/ADR-RES ovarian = system: NCI/ADR-RES ovarian
T-47D breast = system: T-47D breast
BT-549 breast = system: BT-549 breast
MDA-MB-435 melanoma = system: MDA-MB-435 melanoma
HCC-2998 colon = system: HCC-2998 colon
KM12 colon = system: KM12 colon
SW-620 colon = system: SW-620 colon
MCF7 breast = system: MCF7 breast
HCT-116 colon = system: HCT-116 colon

Measured: growth

COc1ccc(S(=O)(=O)Nc2cc(/C=C\c3cc(OC)c(OC)c(OC)c3)cc(OC)c2OC)cc1
active: SR leukemia 9.7% | OVCAR-8 ovarian 7.61% | OVCAR-3 ovarian 3.36% | MDA-MB-435 melanoma -26.3%
inactive: RPMI-8226 leukemia 10.2% | OVCAR-5 ovarian 46.8% | OVCAR-4 ovarian 55.7% | SK-OV-3 ovarian 20.6% | IGROV1 ovarian 19.9% | HS 578T breast 21.1% | NCI/ADR-RES ovarian 11.3% | T-47D breast 86.6% | BT-549 breast 26.6% | HCC-2998 colon 17.7% | KM12 colon 10%

O=c1[nH]c(-c2ccccc2)nc(CN2CCCCC2)c1O
inactive: SR leukemia 85.1% | RPMI-8226 leukemia 97.6% | OVCAR-8 ovarian 107% | OVCAR-5 ovarian 110% | OVCAR-4 ovarian 110% | SK-OV-3 ovarian 114% | IGROV1 ovarian 128% | OVCAR-3 ovarian 110% | HS 578T breast 104% | NCI/ADR-RES ovarian 100% | BT-549 breast 109% | MDA-MB-435 melanoma 110% | SW-620 colon 104% | MCF7 breast 104% | HCT-116 colon 105% | HCC-2998 colon 100% | KM12 colon 108%

CC(C)(C)n1cc(-c2ccnc(NCCNS(=O)(=O)c3ccc(Cl)cc3)c2)c(-c2cccc(O)c2)n1
inactive: SR leukemia 24.9% | RPMI-8226 leukemia 23.8% | OVCAR-8 ovarian 65.1% | OVCAR-5 ovarian 80.9% | OVCAR-4 ovarian 53.5% | SK-OV-3 ovarian 90.4% | IGROV1 ovarian 79.1% | OVCAR-3 ovarian 72.5% | HS 578T breast 66% | NCI/ADR-RES ovarian 68.2% | T-47D breast 38% | MDA-MB-435 melanoma 71.2% | SW-620 colon 28% | MCF7 breast 28.2% | HCT-116 colon 45.4% | HCC-2998 colon 36.7% | KM12 colon 42.5%

Cc1ccc2nc(-c3cc4c([nH]c5ccccc54)c(-c4ccc(F)c(F)c4)n3)[nH]c2c1
active: SR leukemia -18.8%
inactive: RPMI-8226 leukemia 47.4% | OVCAR-8 ovarian 78.3% | OVCAR-5 ovarian 113% | OVCAR-4 ovarian 69% | SK-OV-3 ovarian 109% | OVCAR-3 ovarian 96.7% | HS 578T breast 108% | NCI/ADR-RES ovarian 83% | T-47D breast 77.8% | BT-549 breast 83.7% | MDA-MB-435 melanoma 91.3% | SW-620 colon 101% | MCF7 breast 51.8% | HCT-116 colon 15.2% | HCC-2998 colon 88.6%

CCCCN(CCCC)C(=N)c1ccnc2ccccc12
inactive: SR leukemia 92.7% | RPMI-8226 leukemia 83.1% | OVCAR-8 ovarian 110% | OVCAR-5 ovarian 104% | OVCAR-4 ovarian 94% | SK-OV-3 ovarian 112% | IGROV1 ovarian 98.3% | OVCAR-3 ovarian 104% | NCI/ADR-RES ovarian 110% | T-47D breast 118% | BT-549 breast 120% | MDA-MB-435 melanoma 105% | HCT-116 colon 104% | HCC-2998 colon 102%

O=C(NNC(=O)N1c2ccccc2C=Cc2ccccc21)c1ccccc1
inactive: SR leukemia 96.6% | RPMI-8226 leukemia 104% | OVCAR-8 ovarian 105% | OVCAR-5 ovarian 103% | OVCAR-4 ovarian 103% | SK-OV-3 ovarian 112% | IGROV1 ovarian 110% | OVCAR-3 ovarian 113% | NCI/ADR-RES ovarian 99.8% | T-47D breast 102% | MDA-MB-435 melanoma 103% | SW-620 colon 107% | HCT-116 colon 103% | HCC-2998 colon 114% | KM12 colon 105%

Cc1cc(N/N=C/c2nc(-c3ccccc3)oc2C)c2cc(Cl)ccc2n1
active: SR leukemia -13.7% | RPMI-8226 leukemia -39.4% | OVCAR-8 ovarian -41.7% | OVCAR-5 ovarian -88.5% | OVCAR-4 ovarian -89.6% | OVCAR-3 ovarian -92.5% | HS 578T breast -48.9% | NCI/ADR-RES ovarian -62.5% | T-47D breast -1.37% | MDA-MB-435 melanoma -95.6% | SW-620 colon -73.3% | MCF7 breast -71.9% | HCT-116 colon -94.2% | HCC-2998 colon -77.4% | KM12 colon -83.3%
inactive: SK-OV-3 ovarian 76.4% | BT-549 breast 87%

C=C[C@@H]1C[C@@H]2Cc3ccccc3N1O2
inactive: SR leukemia 97.1% | RPMI-8226 leukemia 85.5% | OVCAR-8 ovarian 106% | OVCAR-5 ovarian 97.4% | OVCAR-4 ovarian 112% | SK-OV-3 ovarian 114% | OVCAR-3 ovarian 121% | HS 578T breast 100% | NCI/ADR-RES ovarian 106% | T-47D breast 110% | BT-549 breast 114% | MDA-MB-435 melanoma 100% | SW-620 colon 102% | MCF7 breast 111% | HCT-116 colon 101% | HCC-2998 colon 114% | KM12 colon 110%

CC(C)C1=CC2=C(C=O)C[C@@H]3[C@](C)(CCC[C@@]3(C)C(=O)OCC#CCN3CCCC3)[C@H]2CC1
inactive: SR leukemia 26.4% | RPMI-8226 leukemia 33.8% | OVCAR-8 ovarian 77.9% | OVCAR-5 ovarian 88.1% | OVCAR-4 ovarian 78.1% | SK-OV-3 ovarian 81.8% | IGROV1 ovarian 75.4% | OVCAR-3 ovarian 88.7% | NCI/ADR-RES ovarian 82.2% | T-47D breast 54.7% | BT-549 breast 63.9% | MDA-MB-435 melanoma 92.8% | SW-620 colon 88% | MCF7 breast 85.7% | HCT-116 colon 50.3% | HCC-2998 colon 93.9% | KM12 colon 75.1%

O=[N+]([O-])c1cc(Cl)c2[nH]c3c(Cl)cc([N+](=O)[O-])cc3c2c1
inactive: OVCAR-3 ovarian 16.8% | HCC-2998 colon 34.8%
active: SR leukemia 2.53% | RPMI-8226 leukemia 3.11% | OVCAR-8 ovarian -2.33% | OVCAR-5 ovarian 9.08% | OVCAR-4 ovarian -24.8% | SK-OV-3 ovarian -11.9% | IGROV1 ovarian 9.12% | NCI/ADR-RES ovarian 6.85% | T-47D breast 4.93% | BT-549 breast -0.691% | MDA-MB-435 melanoma -2.12% | SW-620 colon 5.45% | HCT-116 colon 2.09%

COc1ccc(C(=O)N2NC(=O)/C(=C/c3ccc(Br)cc3)N=C2c2ccccc2)cc1
inactive: SR leukemia 57.2% | RPMI-8226 leukemia 71.7% | OVCAR-8 ovarian 78.4% | OVCAR-5 ovarian 91.4% | OVCAR-4 ovarian 92.7% | SK-OV-3 ovarian 85.3% | IGROV1 ovarian 92.5% | OVCAR-3 ovarian 119% | NCI/ADR-RES ovarian 83.4% | T-47D breast 85.6% | BT-549 breast 85.5% | MDA-MB-435 melanoma 90.7% | SW-620 colon 91.3% | MCF7 breast 85.1% | HCT-116 colon 75.5% | HCC-2998 colon 105% | KM12 colon 99.6%

CC1CCC(C)N(C)C1 (stereo not drawn)
inactive: SR leukemia 88.1% | RPMI-8226 leukemia 89.7% | OVCAR-8 ovarian 105% | OVCAR-5 ovarian 106% | OVCAR-4 ovarian 107% | SK-OV-3 ovarian 102% | IGROV1 ovarian 106% | OVCAR-3 ovarian 112% | NCI/ADR-RES ovarian 107% | T-47D breast 96.9% | BT-549 breast 87.6% | MDA-MB-435 melanoma 111% | SW-620 colon 113% | MCF7 breast 96.5% | HCT-116 colon 97.9% | HCC-2998 colon 85.2% | KM12 colon 110%

CCCCCCCCCCCCCCCCCCNC(=O)[C@H]1CSC(c2ccc(OC)cc2O)N1 (stereo partly drawn)
inactive: RPMI-8226 leukemia 73.4% | OVCAR-8 ovarian 12% | OVCAR-5 ovarian 56% | OVCAR-4 ovarian 84.6% | SK-OV-3 ovarian 96.4% | OVCAR-3 ovarian 80.3% | HS 578T breast 55% | NCI/ADR-RES ovarian 70.8% | T-47D breast 60% | BT-549 breast 27.4% | MDA-MB-435 melanoma 25.4% | SW-620 colon 67.3% | MCF7 breast 23.7% | HCT-116 colon 39.3% | HCC-2998 colon 76.7% | KM12 colon 27%
active: SR leukemia 9.44%

COc1ccc2c(c1)[nH]c(=O)c1c3cc(OC)ccc3cn21
inactive: SR leukemia 20.4% | OVCAR-5 ovarian 25.9% | OVCAR-4 ovarian 46.1% | SK-OV-3 ovarian 42.4% | IGROV1 ovarian 16.8% | NCI/ADR-RES ovarian 21.5% | T-47D breast 13.6% | BT-549 breast 36.8% | MCF7 breast 14.1% | HCC-2998 colon 32.1%
active: RPMI-8226 leukemia -63.2% | OVCAR-8 ovarian 4.9% | MDA-MB-435 melanoma -9.37% | SW-620 colon -2.37% | HCT-116 colon -89% | KM12 colon -13.1%

CCN(CC)CCOC(=O)C(c1ccccc1)(c1ccccc1)C(C)C
inactive: SR leukemia 84% | RPMI-8226 leukemia 96% | OVCAR-8 ovarian 87% | OVCAR-5 ovarian 87.2% | OVCAR-4 ovarian 94.8% | SK-OV-3 ovarian 81.9% | IGROV1 ovarian 78.2% | OVCAR-3 ovarian 80.5% | NCI/ADR-RES ovarian 79.2% | T-47D breast 86% | MDA-MB-435 melanoma 90.8% | HCT-116 colon 92.2% | HCC-2998 colon 96.9% | KM12 colon 90.7%

Cn1ncc2c(Sc3ccc(Cl)cc3)ncnc21
inactive: SR leukemia 53.6% | RPMI-8226 leukemia 48.5% | OVCAR-8 ovarian 101% | OVCAR-5 ovarian 109% | OVCAR-4 ovarian 95.7% | SK-OV-3 ovarian 94.2% | IGROV1 ovarian 87.4% | NCI/ADR-RES ovarian 103% | T-47D breast 76.1% | BT-549 breast 62.1% | MDA-MB-435 melanoma 92.3% | SW-620 colon 100% | MCF7 breast 87.4% | HCC-2998 colon 85.7% | KM12 colon 95.6%

C=C1CCC2C3(C)COC(c4c(OC)cccc4OC)OC3CCC2(C)C1C/C=C1/C(=O)OCC1O (stereo not drawn)
active: RPMI-8226 leukemia -53.5% | HCT-116 colon 1.8% | KM12 colon 9.36%
inactive: SR leukemia 34.7% | OVCAR-8 ovarian 29.5% | OVCAR-5 ovarian 49.3% | OVCAR-4 ovarian 41.3% | SK-OV-3 ovarian 71.6% | IGROV1 ovarian 26.9% | NCI/ADR-RES ovarian 30.9% | T-47D breast 54% | BT-549 breast 16.9% | MDA-MB-435 melanoma 19.4% | SW-620 colon 16.2% | MCF7 breast 27.8% | HCC-2998 colon 113%

NC(=S)N/N=C1\CCCC(C(F)(F)F)C1 (stereo not drawn)
inactive: SR leukemia 78.7% | RPMI-8226 leukemia 71.1% | OVCAR-8 ovarian 84.5% | OVCAR-5 ovarian 103% | OVCAR-4 ovarian 97.7% | SK-OV-3 ovarian 108% | IGROV1 ovarian 13.7% | HS 578T breast 111% | NCI/ADR-RES ovarian 87.7% | BT-549 breast 96.3% | MDA-MB-435 melanoma 105% | SW-620 colon 98.5% | MCF7 breast 27.3% | HCC-2998 colon 104%

COc1ccc(CN2CCc3c(Sc4ccccc4)nc(N)nc3C2=O)c(OC)c1
inactive: SR leukemia 43.3% | OVCAR-8 ovarian 44.8% | OVCAR-5 ovarian 82.3% | OVCAR-4 ovarian 44.3% | SK-OV-3 ovarian 82.2% | OVCAR-3 ovarian 57.1% | HS 578T breast 74.3% | NCI/ADR-RES ovarian 49.7% | T-47D breast 33.9% | BT-549 breast 23.4% | MDA-MB-435 melanoma 60.6% | SW-620 colon 81.2% | MCF7 breast 43.7% | HCT-116 colon 42.7% | HCC-2998 colon 86.2% | KM12 colon 84.9%
active: RPMI-8226 leukemia -6.07%
